# Test results published in the supplement of paper PMC3334620.
# The full ranking holds about 33,000 sequences; the median of “E-score (-0.5 to 0.5)” is about -0.0014, and the highest 2% start at about 0.25. The list comes from a sample in which the highest values are over-represented; it also holds similar and randomly drawn sequences.
# Biological target: T1, Cad1 (UniProt P24813)
# T1 sequence: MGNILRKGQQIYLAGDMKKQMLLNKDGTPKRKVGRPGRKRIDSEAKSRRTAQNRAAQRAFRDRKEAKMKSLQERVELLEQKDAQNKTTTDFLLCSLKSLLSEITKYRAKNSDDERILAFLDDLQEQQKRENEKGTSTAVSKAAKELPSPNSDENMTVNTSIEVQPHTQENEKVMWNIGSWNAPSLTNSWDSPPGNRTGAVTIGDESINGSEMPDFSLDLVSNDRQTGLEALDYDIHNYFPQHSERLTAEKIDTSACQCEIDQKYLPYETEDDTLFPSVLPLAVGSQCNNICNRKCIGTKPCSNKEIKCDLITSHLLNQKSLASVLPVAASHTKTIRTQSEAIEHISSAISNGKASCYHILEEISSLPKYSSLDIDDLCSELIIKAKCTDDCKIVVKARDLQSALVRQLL
# Assay: PBM E-score (8-mer binding enrichment) (E-score (-0.5 to 0.5)); higher = stronger / more preferred TF binding
# Details: protein concentration: 100 nM; construct: GST-full length
# Procedure: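 Universal 'all 10-mer' protein binding microarrays (Agilent AMADID 015681) probed with GST-tagged S. cerevisiae TFs (full-length or DBD) made by in vitro transcription/translation (PURExpress), about 100-200 nM. Bound TF was detected with fluorescent anti-GST. Each ungapped 8-mer (which stands for itself and its reverse complement) is scored by the PBM enrichment score (E-score), a modified Wilcoxon-Mann-Whitney statistic from -0.5 to +0.5, computed with the Universal PBM Analysis Suite. Scale: above 0.35 generally sequence-specific binding.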
row,Sequence,PBM E-score
1,ACGAATAA,-0.0279
2,AATAACGG,0.253
3,AAATTATG,0.255
4,CACCATCA,0.0657
5,CGGCTGTA,-0.112
6,AATCGACA,0.304
7,CTGCCGCA,-0.0367
8,AATGCCGT,0.107
9,TGGCGCCA,0.198
10,TGTGGCAA,0.0896
11,AAATGATT,0.261
12,GCTCAGCC,-0.143
13,CAGACAAC,0.0003
14,ACGCGCGC,0.216
15,AGTCGCGC,0.212
16,CATTACAG,0.0228
17,ACACCCTG,-0.133
18,AACTAAAA,0.133
19,CATGCATA,0.156
20,ATCAATCA,0.13
21,ATAATACC,0.215
22,GGTTGAGA,-0.224
23,CTTTATAA,0.101
24,AATCGTGA,0.0886
25,ATATAAGA,0.22

row,Sequence,PBM E-score
1,GTTACGAA,0.17
2,ATATTTAG,0.255
3,ACGGCGCG,0.322
4,CCTGATGA,0.0887
5,AATCCGGG,-0.0636
6,AAACTCAT,0.253
7,AGCTCACT,-0.0157
8,AAACATAA,-0.131
9,TGTCGCAA,-0.137
10,AAACACCA,-0.00879
11,GTATTACA,0.234
12,ATGTTTTC,0.268
13,CCCCAAGG,-0.307
14,GCATAAGC,0.254
15,ACATTTAG,-0.126
16,CCGAAATA,0.253
17,TTACATAA,0.438
18,CGAGCGTA,0.0172
19,AGAATTCG,0.051
20,CTATTTGC,-0.0458
21,ACATAATC,0.309
22,AATAAAAT,0.166
23,CGATCGGA,0.0447
24,ATCAAGCC,-0.0325
25,AGCTACTA,0.0659

row,Sequence,PBM E-score
1,ATTAACTA,-0.00319
2,GCGATCGA,0.248
3,AAATTTTC,0.0644
4,ACACCTGC,0.0761
5,AACCTGCC,-0.164
6,CGTCCGTA,-0.0771
7,ATACGCAA,0.119
8,ACAGACAA,0.29
9,AGTAATTC,0.23
10,ATTTCTCC,-0.0308
11,ATTGTCCG,0.271
12,GGAATGAC,-0.179
13,GGAGATCA,-0.0337
14,CATAGCGA,0.051
15,CTAAGCAG,-0.078
16,ACTCGCGC,0.0881
17,CGTCAAGC,-0.0629
18,GGTGTTAA,0.0749
19,AACTAATC,0.179
20,ATTATCAG,-0.0126
21,CTCGATTC,0.0642
22,GAACTCGA,0.0968
23,AGATACAG,0.0445
24,ATTGTCCA,0.132
25,GCTCAGAC,-0.0381

row,Sequence,PBM E-score
1,ACCCGCGT,-0.00317
2,CGCAACGA,-0.00619
3,GGAGCGCC,-0.252
4,CTAAGACC,-0.0662
5,AGGGATCG,-0.207
6,CAACATGA,0.144
7,CAAACAAG,0.0295
8,GGTGAAAC,-0.0742
9,TATTAGAA,0.24
10,ACTTACAC,-0.0153
11,CGCACACC,0.0191
12,TCGTTAGA,0.0445
13,GCTTATCA,0.0614
14,CCCGCGGA,0.0649
15,AGGTACCC,-0.138
16,CAGCTGTC,0.253
17,CCTCAATC,0.0973
18,AACAATAA,0.211
19,CTTAATCA,0.141
20,ACCACCAA,-0.0937
21,CAGTTATA,-0.0494
22,CGCGTGAG,0.269
23,ATAATCCG,0.119
24,TAGCGACA,0.0174
25,GGAGCACC,-0.0566

row,Sequence,PBM E-score
1,CCTGGGGC,-0.343
2,ACGGAACA,0.0866
3,ATTTGTTA,0.203
4,GTTTATTA,0.293
5,TGACCACA,-0.0368
6,CGTAATCA,0.336
7,GATACCCA,0.122
8,AACCAGTA,0.157
9,GCACAAAA,0.18
10,GTGCGCGA,-0.0729
11,CTATCGTA,-0.0798
12,ATGATGCA,0.222
13,CTCAGCCC,-0.21
14,CTAATCGA,0.315
15,GGATCGAA,0.045
16,GATCAGCA,0.141
17,TGCGGCCA,-0.03
18,TACCCAGA,0.109
19,GAAGATTA,0.181
20,AAGCGCGC,0.276
21,AGGTCAAC,0.00774
22,CATGTAAG,0.129
23,AGATTTCC,0.185
24,CGAAATCA,0.306
25,TTGGCAAA,0.121

row,Sequence,PBM E-score
1,AGTGTGGG,-0.0209
2,AGAACTAG,-0.146
3,AGGACACC,0.00026
4,ATAAGCGC,0.139
5,AACACGAT,0.123
6,GGAGCGTA,0.0102
7,TAATAAAA,0.226
8,TACATATA,0.252
9,CTTAACAC,0.127
10,AAAATATT,0.192
11,ATATTACA,0.347
12,AGTAAGCC,0.156
13,CCCAAGAG,-0.132
14,CTATACTA,0.0535
15,GGTGGGTA,-0.0656
16,GTATCTTA,0.287
17,GAATTCCA,0.117
18,CAATTTGA,-0.0156
19,GCTGCCCC,-0.107
20,CCGAAGCG,-0.22
21,GTCGCGAA,0.0594
22,ATTACACC,0.108
23,GTCATGAC,0.288
24,ATAATACA,0.263
25,ATATATAG,0.175

row,Sequence,PBM E-score
1,GTTTAATA,0.189
2,AACAAATA,0.186
3,ATGTTTCC,-0.00726
4,CTTAAGCC,0.00617
5,CTTGCTAC,-0.0445
6,AAACTTAC,0.0226
7,ATAATTAT,0.377
8,GATTAAAA,0.214
9,CTTCCGGA,0.0325
10,ACGAAAGC,0.00748
11,ACATCGAA,0.169
12,ACGCGCGG,0.136
13,AACGCCTG,0.0294
14,CTTACATA,0.278
15,CGTACCAA,0.256
16,ATCGTGCC,0.102
17,GGCTGTAC,-0.0764
18,ATGTCAGC,0.315
19,ATATATTA,0.368
20,AATACACA,0.144
21,CGACGTTA,0.276
22,ACAATAGT,0.109
23,GGTAAGCA,0.257
24,CCCGCCGC,-0.0389
25,AAATAAAG,-0.0232

row,Sequence,PBM E-score
1,CACACTCA,0.194
2,AAGCGCCT,-0.165
3,AATCGACT,-0.039
4,AGCCGCAT,-0.0263
5,AATATTCC,0.297
6,TAGCCGAA,-0.0837
7,CCCGCGCA,0.106
8,ATGATTGA,0.0737
9,AGAGAGAA,-0.0532
10,ACTAAGCG,0.3
11,CTAATCAC,0.326
12,ATCGCGAT,0.237
13,GATATGGA,0.266
14,CAGTATCA,0.0166
15,CTTGGCTA,0.134
16,CCAGCTAA,-0.0477
17,AATTACTA,0.32
18,CAGCGGGC,0.00044
19,GCGCACCA,0.134
20,ATTATCGC,0.282
21,GGCTGACA,0.313
22,TGGAGTAA,0.149
23,ATTAATCC,0.161
24,GGTAAACA,0.124
25,CGGACGAA,0.274

row,Sequence,PBM E-score
1,ATAATCCA,0.252
2,TCAGCTGA,0.31
3,TAGAGTCA,-0.321
4,ATTACTCA,0.325
5,TATACTGA,0.288
6,GCTATCGA,-0.0158
7,GCGAACAA,0.275
8,ACTATAGG,-0.161
9,CCAGCGTA,-0.0528
10,AAACATAG,-0.0611
11,CCGTTAAC,0.0965
12,GGTAACAA,0.261
13,ATCCGTAC,0.177
14,AAACGTTG,-0.0452
15,CGTACCAG,-0.0767
16,ACATTCCG,0.05
17,CACATATA,0.0867
18,AGCTGACA,0.192
19,TGCGCGCA,0.301
20,TATTGCAA,0.19
21,CACCTAGA,-0.156
